# Source: ChEMBL document CHEMBL1157539, “Thousands of chemical starting points for antimalarial lead identification” (Nature, 2010)
# What was measured:
# Format in all cases: functional
# Plasmodium falciparum [1] = experiment: GSK_TCMDC: Inhibition of Plasmodium falciparum 3D7 in whole red blood cells, using parasite LDH activity as an index of growth. Test compounds present at 2uM
# Plasmodium falciparum [2] = experiment: GSK_TCMDC: Inhibition of Plasmodium falciparum Dd2 in whole red blood cells, using parasite LDH activity as an index of growth. Test compounds present at 2uM
# HepG2 = experiment: GSK_TCMDC: Percent inhibition of human HepG2 cell line. Test compounds present at 10uM.
Structure (SMILES),Inhibition (Plasmodium falciparum [1]) [%],Inhibition (Plasmodium falciparum [2]) [%],Inhibition (HepG2) [%]
Cl.O=C(Nc1ccc(SC(F)(F)F)cc1)Nc1ccnc2ccccc12,95,42,26
COc1cccc(-c2cnc(N)c(-c3nc4cc(Cl)c(F)cc4[nH]3)c2)c1,100,26,37
Cc1cnccc1/C=C/c1cccc(OCCN2CCc3ccc(S(C)(=O)=O)cc3CC2)c1,93,80,9
COc1cc(NC(=O)/C=C/c2ccccc2OC(F)(F)F)cc(OCCN2CCCCC2)c1.O=C(O)C(=O)O,96,6,25
CCN(CC)CCN(Cc1ccc(-c2ccc(C#N)cc2)cc1)C(=O)Cn1c(CCc2cccc(F)c2F)nc(=O)c2ccccc21.O=C(O)C(O)C(O)C(=O)O,100,46,31
O=C1CN(C(=O)CCC2CCCC2)C(c2ccc(F)cc2)c2cc(F)ccc2N1 (centres undefined),100,75,12
CN1CCc2cc(Br)c(O)cc2C1Cc1ccccc1Cl.Cl (centres undefined),98,88,2
CNC(=O)c1cnc(Nc2ccc(N3CCN(C)CC3)cc2)nc1Nc1cccc([N+](=O)[O-])c1.O=C(O)C(F)(F)F,100,100,31
COc1ccc2c(c1C1CCN(CCCCNC(=O)c3ccc(NC(=O)c4ccc(Cl)cc4)cc3)CC1)CCCC2,100,99,19
CCC(=Cc1cccc([N+](=O)[O-])c1)C(=O)NCC1CCN(c2nc3cc(OC)c(OC)cc3c(=N)[nH]2)CC1.Cl,100,62,25
O=C(CN1CCC2(CCC1=O)CC(=O)c1ccccc1O2)NCCN1CCOCC1 (centres undefined),100,0,6
C=CCn1c(C)cc(C(=O)COc2ccc(S(=O)(=O)N3CCOCC3)cc2[N+](=O)[O-])c1C,94,5,0
CC(C)CCN(Cc1cncn1Cc1ccccc1F)C(=O)c1cncc(-c2ccccc2)c1,96,3,1
Cc1cc(O)c(CN2CCN(Cc3cccs3)CC2)cc1C(C)C,98,97,7
Nc1c2ccccc2nc2cc(Cl)ccc12,100,86,24
CN(C)CCN1CCN(CCCN2c3ccccc3Sc3ccc(C(F)(F)F)cc32)CC1.Cl,99,61,98
CCCNCc1ccc(-c2ccc(CN(Cc3ccc4c(c3)OCO4)C(=O)Cc3cccnc3)cc2)nc1.O=C(O)C(F)(F)F,94,53,16
CN(C)Cc1cccc2nc(-c3csc(Cc4cc(Cl)ccc4OCc4ccccc4)n3)[nH]c12,100,77,14
CC(C)(C)C1CC(=O)CC2C(=O)N(C3CCCCC3)C(=O)C21 (centres undefined),97,27,0
Cn1ccnc1CNC(=O)c1ccc(-c2cccc(-c3nc4cc(C(F)(F)F)ccc4[nH]3)c2)cc1,100,80,20
COc1ccc2ncc(F)c(CCN3CC(O)C(CNCc4ccccc4)C3)c2n1.Cl (centres undefined),89,22,19
Cc1cc(N[C@@H](CC(C)C)C(=O)Nc2ccccc2)nc(Nc2ccccc2)n1.O=C(O)C(F)(F)F,99,93,0
O=C(Nc1ccc(Cl)cc1Cl)NC1CCN(CCCCCNC(=O)C2CC2c2ccc(Cl)c(Cl)c2)CC1 (centres undefined),100,30,67
CNc1ccc(CNCc2ccc(-c3ccc(-c4nc5cccc(C)c5[nH]4)cc3)cc2)cc1.O=C(O)C(F)(F)F,100,92,35
CN1CCC(C(=O)Nc2ccc(-c3ccc(-c4nc5ccccc5[nH]4)s3)cc2)CC1,99,22,30
O=[N+]([O-])c1cccc(S(=O)(=O)N2CCN(CC(O)COc3ccc(-c4ccccc4)cc3)CC2)c1 (centres undefined),94,32,11
Br.CC1(C)NC(N)=NC(=N)N1OCCCCCCOc1ccc(Cl)c2ccccc12,91,94,62
O=C(Nc1ccc(-c2nc3ccccc3[nH]2)cc1)c1ccc(S(=O)(=O)N2CCCCCC2)cc1,97,21,8
